Assay results: PubChem BioAssay (NCI)
Compounds without any hit were thinned out: in the full panel of roughly 83,000, 20% have a hit.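 48-hour exposure, single concentration, 96-well plates; percent growth endpoint where 0 means no net growth. Active: below 10.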 Values without a mark were called inactive. The source made the active and inactive calls.

Test system: HL-60(TB) leukemia
Test: NCI-60 one-dose screen, 48 h (100 = growth as untreated, 0 = no growth, -100 = all killed)
Settings: 10 µM unless noted

## CCOc1ccccc1[C@H]1C(C(=O)c2ccc(Cl)cc2)C2(N[C@@H]1c1ccccc1)C(=O)Nc1ccc(Br)cc12 (some centres not stated)
  growth: -18.4% (active)

## O=C1Nc2cc(-c3ccc(NC(=O)c4cccc([N+](=O)[O-])c4)cc3)ccc2/C1=C/c1ccc[nH]1
  growth: 106%

## Cc1cc2c(cc1Cl)C(=O)/C(=C/c1ccccc1)O2
  growth: -13.7% (active)

## O=c1oc2ccccc2cc1-c1csc(N2N=C(c3ccccc3)CC2c2ccc(N3CCOCC3)cc2)n1 (configuration not stated)
  growth: 96.5%

## CN(C)c1nc(NCCNS(=O)(=O)c2ccc(C(=O)/C=C/c3ccc(F)cc3)cc2)nc(Nc2ccc(F)cc2)n1
  growth: -38.7% (active)

## C/C(=N\N=C\c1ccc(N(C)C)cc1)c1ccc2c(c1)Nc1ccccc1S2
  growth: 59.2%

## COc1c(F)ccc(C(=O)Nc2ccc3nc(NC(=O)C4CCCN(S(=O)(=O)C5CC5)C4)sc3c2)c1F (configuration not stated)
  growth: 32.4%

## CC(=O)Nc1ccc(-c2cn(-c3cccc(C(=O)Nc4ccc(N5CCN(C)CC5)cc4)c3)nn2)cn1
  growth: 64.6%

## CC[C@]12C=CCN3CC[C@@]4(c5ccc(OC)cc5N(C)[C@H]4[C@@](O)(C(=O)OC)[C@@H]1OC(=O)CCCC[P+](c1ccc(F)cc1)(c1ccc(F)cc1)c1ccc(F)cc1)[C@@H]32
  growth: -32.2% (active)

## CC(C)c1ccc2c(N)c(C(=O)Nc3cccc(C(F)(F)F)c3)sc2n1
  growth: 66.2%

## CCC(=O)c1cc(C(=O)OC)c2ccc3c4ccccc4ccc3n12
  growth: 103%

## COc1ccc(-c2nc3ccccc3n2CC(=O)N=Nc2c(O)[nH]c3ccc(OC)cc23)cc1
  growth: 37.6%
